# Measurements reported in PubChem BioAssay (NCATS).
# Target: Phenylethanolamine N-methyltransferase (Homo sapiens) (UniProt P11086)
# Assay: Confirmatory Screen for Target Class Profiling of Small Molecule Inhibitors of Methyltransferases (AID 1745852)
# Conditions: MTase-Glo luminescence, SAH detection, recombinant enzyme; measured here: PNMT max response; stronger effect = lower value
# Chain of Phenylethanolamine N-methyltransferase (Homo sapiens) (P11086 whole entry, looked up): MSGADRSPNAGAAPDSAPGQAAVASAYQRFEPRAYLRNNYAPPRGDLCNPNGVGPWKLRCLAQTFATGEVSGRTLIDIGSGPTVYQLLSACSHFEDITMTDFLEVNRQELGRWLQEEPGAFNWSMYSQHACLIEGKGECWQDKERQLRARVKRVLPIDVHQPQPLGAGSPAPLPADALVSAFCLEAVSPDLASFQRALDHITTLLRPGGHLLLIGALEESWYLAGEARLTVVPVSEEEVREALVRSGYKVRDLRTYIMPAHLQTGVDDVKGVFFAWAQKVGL
compound,measurement,value
O=C(CCCCCN1C(=O)c2cccc3cccc(c23)C1=O)NO,activity,-6.54%
